This note sets out measurements from PubChem BioAssay (Tox21).

Assay [1] deals with Retinoic acid receptor RXR-alpha (Homo sapiens) (UniProt P19793). Put plainly: qHTS assay to identify small molecule agonists of the RXR signaling pathway (AID 1159527; calls by dose curve; further: nearly all actives have a fitted effect of over 35% in size; further: potency means the concentration at half of the fitted maximal effect). The procedure, abridged:
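Agonist-mode beta-lactamase reporter assay: HEK 293T RXR-alpha-UAS-bla cells treated 16 hr at 37 C with compounds, 9-cis retinoic acid as positive control. LiveBLAzer FRET substrate, 405 nm excitation, 460/530 nm emission.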
For orientation: In qHTS, concentration-response curves come from the screen itself.

A short description of assay [2]: qHTS assay to identify small molecule agonists of the RXR signaling pathway - cell viability counter screen (AID 1159529). Further: series mostly up to about 77 µM; nearly all actives have a fitted effect of over 50% in size. The procedure, abridged: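 CellTiter-Glo luminescence gave viability in the wells also read for beta-lactamase. Cells (RXR-alpha-UAS-bla HEK 293T, 2% charcoal-stripped FBS medium) had 5 hr plating, then 16 hr compound exposure at 37 C; tetraoctyl ammonium bromide served as positive control.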

The nature of assay [3]: qHTS assay to identify small molecule antagonists of the retinoid acid receptor (RAR) signaling pathway - cell viability counter screen (AID 1159551). Further: nearly all actives have a fitted effect of over 35% in size. The procedure, abridged:
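Measured by luminescent ATP detection, viability reflects C3RL4 cells treated 6 h at 37 C with test chemicals in the presence of 1 uM (final) retinol.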

The nature of assay [4]: qHTS assay to identify small molecule antagonists of the estrogen related receptor (ERR) signaling pathway from Tox21 library - cell viability counter screen (AID 1224834). Further: nearly all actives have a fitted effect of over 30% in size. Further: potency means the concentration at half of the fitted maximal effect. The procedure, abridged:
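Seeded ERR cells were rested 6 h at 37 C/5% CO2 before compounds, positive and negative controls or DMSO were added. Incubation continued for 17.5 h, and viability was then quantified by CellTiter-Fluor fluorescence.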

In assay [5] the target is Luciferin 4-monooxygenase (Photinus pyralis) (UniProt P08659). Put plainly: qHTS assay to identify small molecule inhibitors of firefly luciferase (AID 1224835). Further: nearly all actives have a fitted effect of over 25% in size. Further: potency means the concentration at half of the fitted maximal effect. The procedure, abridged:
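Biochemical qHTS: compounds run as interplate titrations against purified firefly enzyme, with D-luciferin and ATP each at its KM concentration. Light output recorded by CCD imaging.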

Assay [6] can be described thus: qHTS assay to identify small molecule antagonists of the constitutive androstane receptor (CAR) signaling pathway - cell viability counter screen (AID 1224837). Further: series mostly up to about 92 µM; nearly all actives have a fitted effect of over 45% in size. The procedure, abridged: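 To flag cytotoxic false antagonists, HepG2 hCAR/CYP2B6-2.2kb cells were treated 23 hr with 15-concentration compound series and 50 nM CITCO at 37 C/5% CO2; CellTiter-Fluor fluorescence was the measured end point.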

Assay [7] has as its target Nuclear receptor subfamily 1 group I member 3 (Homo sapiens) (UniProt Q14994). Put plainly: qHTS assay to identify small molecule antagonists of the constitutive androstane receptor (CAR) signaling pathway (AID 1224838).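 Further: HepG2 cells stably expressing hCAR with CYP2B6 luciferase reporter stimulated by CITCO; nearly all actives have a fitted effect of over 40% in size.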 The procedure, abridged: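 Human hepatoma HepG2 cells expressing hCAR and a CYP2B6 promoter (2.2 kb) luciferase construct; compound titration (15 points) with 50 nM CITCO final, 24 h at 37 C/5% CO2; luminescence via ONE-Glo after 30 min at room temperature.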

The target is the same in assay [8]. In words: qHTS assay to identify small molecule agonists of the constitutive androstane receptor (CAR) signaling pathway (AID 1224839). Further: nearly all actives have a fitted effect of over 15% in size. Further: potency means the concentration at half of the fitted maximal effect. The procedure, abridged: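 Luminescent ONE-Glo read-out after 24 hr, 37 C exposure of double-stable HepG2-CYP2B6-hCAR reporter cells to a 15-point compound series, in the presence of 0.75 uM PK11195 (final).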
The nature of assay [9]: qHTS assay to identify small molecule antagonists of the estrogen related receptor signaling pathway with the pleiotropic PPARgamma coactivator (PGC) from Tox21 10K library - cell viability counter screen (AID 1224840; active means well fitted cell-killing curve with a large enough effect in the repeat runs, not every such curve was filed as active; further: nearly all actives have a fitted effect of over 40% in size; further: potency means the concentration at half of the fitted maximal effect). The procedure, abridged: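 Seeded PGC/ERR cells (2,000/well, 6 h, 37 C/5% CO2) get compound by pin tool; 17.5 h incubation at 37 C; CellTiter-Fluor added, 30 min, fluorescence measured.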

Assay [10] is described as follows: qHTS assay to identify small molecule antagonists of the estrogen related receptor signaling pathway with the pleiotropic PPARgamma coactivator (PGC) from Tox21 10K library (AID 1224841; call rule not given here; further: actives are mostly falling curves and most rising ones were filed inactive; nearly all actives have a fitted effect of over 50% in size; further: potency means the concentration at half of the fitted maximal effect). The procedure, abridged: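 Test chemicals dissolved in DMSO were applied to pre-incubated (6 h) PGC/ERR cells at 2,000 cells/well for an 18 h, 37 C treatment; reporter luminescence was then read using One-Glo.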

Assay [11] can be described thus: qHTS assay to identify small molecule agonists of the estrogen related receptor signaling pathway with the pleiotropic PPARgamma coactivator (PGC) from Tox21 10K library (AID 1224842). Further: nearly all actives have a fitted effect of over 15% in size. The procedure, abridged:
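PGC/ERR reporter cell line, 2,000 cells per well, incubated 6 h at 37 C before 23 nL compound in DMSO was added. After 18 h at 37 C, One-Glo luminescence read following 30 min at room temperature.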

Assay [12] is described as follows: qHTS assay to identify small molecule agonists of the constitutive androstane receptor (CAR) signaling pathway - cell viability counter screen (AID 1224836). Further: series mostly up to about 92 µM; nearly all actives have a fitted effect of over 45% in size. The procedure, abridged:
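Cell viability multiplexed with the CAR agonist screen: CellTiter-Fluor fluorescence after 23 hr at 37 C. HepG2-CYP2B6-hCAR cells got compounds at 15 concentrations with PK11195 at 0.75 uM final.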

Assay [13] in a line: qHTS assay to identify small molecule antagonists of the retinoic acid receptor (RAR) signaling pathway (AID 1159552; further: nearly all actives have a fitted effect of over 50% in size). The procedure, abridged: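 Luminescent RARE reporter read-out in C3RL4 cells: 6 hr co-treatment at 37 C of test compounds with retinol at 1 uM final. Cells plated overnight beforehand; luciferase reagent incubated 30 min at room temperature before reading.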

The nature of assay [14]: qHTS assay to identify small molecule agonists of the retinoic acid receptor (RAR) signaling pathway (AID 1159553). Further: potency means the concentration at half of the fitted maximal effect. The procedure, abridged: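 6 hr compound exposure (DMSO vehicle) of overnight-plated C3RL4 RARE-luc cells at 37 C; luminescence quantified after 30 min RT with luciferase reagent.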

Structures are written as SMILES. Where “and” joins values, the source holds several entries; their conditions need not be identical. Equal entries are not always repeated. Records with an inconclusive call do not appear. Some structures have more than one record in an assay (separate samples or runs), and their calls can disagree. Calls of active or inactive are those of the source. Unless noted, the call rests on the fitted dose curve; in most records, active means well fitted curve in the direction sought with a large enough effect in the repeat runs; inconclusive means weak or mixed curves; inactive means no such curve, though single readings can be large; an effect the other way counts as inactive or inconclusive.

Sequence of Nuclear receptor subfamily 1 group I member 3 (Homo sapiens) (Q14994 whole entry, looked up): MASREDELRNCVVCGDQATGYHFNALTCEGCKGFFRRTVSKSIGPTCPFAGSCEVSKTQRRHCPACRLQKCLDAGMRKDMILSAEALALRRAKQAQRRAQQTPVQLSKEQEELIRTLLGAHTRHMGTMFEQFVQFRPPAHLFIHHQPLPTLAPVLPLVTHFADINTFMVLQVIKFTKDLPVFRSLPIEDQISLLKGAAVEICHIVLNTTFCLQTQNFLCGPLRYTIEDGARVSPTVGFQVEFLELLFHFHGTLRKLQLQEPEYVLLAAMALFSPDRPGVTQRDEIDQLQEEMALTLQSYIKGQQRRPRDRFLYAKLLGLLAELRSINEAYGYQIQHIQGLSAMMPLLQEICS
Sequence of Retinoic acid receptor RXR-alpha (Homo sapiens) (P19793 whole entry, looked up): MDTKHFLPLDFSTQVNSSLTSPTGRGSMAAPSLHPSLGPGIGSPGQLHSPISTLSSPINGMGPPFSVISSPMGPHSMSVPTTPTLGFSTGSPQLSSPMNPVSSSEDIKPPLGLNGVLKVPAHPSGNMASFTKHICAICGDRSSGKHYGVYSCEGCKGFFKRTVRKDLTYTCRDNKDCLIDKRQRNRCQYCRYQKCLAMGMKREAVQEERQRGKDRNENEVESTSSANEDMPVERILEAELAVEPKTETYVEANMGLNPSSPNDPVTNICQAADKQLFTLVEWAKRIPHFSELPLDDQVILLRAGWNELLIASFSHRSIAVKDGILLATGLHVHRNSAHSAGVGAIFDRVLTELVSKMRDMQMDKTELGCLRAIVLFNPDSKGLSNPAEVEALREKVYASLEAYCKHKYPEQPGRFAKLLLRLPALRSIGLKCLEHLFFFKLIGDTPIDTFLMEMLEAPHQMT
Sequence of Luciferin 4-monooxygenase (Photinus pyralis) (P08659 whole entry, looked up): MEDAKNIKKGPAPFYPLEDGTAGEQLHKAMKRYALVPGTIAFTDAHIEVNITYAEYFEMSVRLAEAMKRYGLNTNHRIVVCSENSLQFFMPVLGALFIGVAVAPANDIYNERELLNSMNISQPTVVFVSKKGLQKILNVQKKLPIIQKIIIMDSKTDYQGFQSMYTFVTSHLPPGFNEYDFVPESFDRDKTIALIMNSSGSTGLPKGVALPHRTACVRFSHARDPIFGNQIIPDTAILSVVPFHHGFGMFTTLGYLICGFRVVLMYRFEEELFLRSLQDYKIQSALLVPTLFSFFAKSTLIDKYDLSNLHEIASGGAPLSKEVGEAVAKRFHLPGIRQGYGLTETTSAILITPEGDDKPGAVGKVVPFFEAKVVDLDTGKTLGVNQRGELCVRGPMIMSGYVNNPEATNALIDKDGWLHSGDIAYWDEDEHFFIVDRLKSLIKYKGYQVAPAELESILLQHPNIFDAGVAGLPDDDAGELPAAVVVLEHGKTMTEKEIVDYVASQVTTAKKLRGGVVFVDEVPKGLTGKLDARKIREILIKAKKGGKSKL

For `c1ccc2c(c1)CCCC2`, the Potency result in assay [1], in [4], in assay [5], in [6], in assay [7] and in [8] was “inactive” in each case. In addition, the molecule was classed as inactive in [2] and in assay [3].
`CC(C)(C)C(=O)CCl`: the Potency entry in assay [1], in assay [4], in [5], in [6], in assay [9] and in assay [10] was “inactive” in each case. In assay [11], the Potency entry is “inactive”. For the same molecule, the result in assay [2] and in assay [3] was inactive.
`O=C(O)C(Br)Br`: the Potency result in assay [1], in assay [4], in assay [5], in assay [12], in [6] and in [7] was “inactive” throughout. For the same molecule, in assay [8], the Potency result was “inactive”. For the same molecule, the result in [2] and in assay [3] was inactive.
Take `OCCCCO`: the Potency entry in assay [1], in assay [13], in assay [14], in [4], in [6] and in [7] was “inactive” in each case. In addition, the Potency result in [8], in assay [10] and in assay [11] was “inactive” each time. The molecule was called inactive in [2] and in assay [3].
For the molecule `OCc1ccco1`, the Potency entry in assay [1] is “inactive and 5.49 µM (active)”. Also, the molecule was classed as inactive in assay [2] and in assay [3]. Also, the Potency entry in assay [4], in assay [5], in assay [12], in assay [6], in [7] and in assay [8] was “inactive” each time. In addition, the Potency entry in assay [10] and in [11] was “inactive” throughout.
Turning to `Cc1cccc(N)c1`, the Potency result in assay [1], in [14], in assay [4], in assay [5], in [6] and in [7] was “inactive” throughout. Also, the Potency result in assay [8], in assay [10] and in assay [11] was “inactive” in each case. Further, the call in [2] and in assay [3] was inactive.
With `C=C(C)C(=O)OCC(CC)CCCC` (centres undefined), the Potency result in [1], in assay [13], in [14], in [5], in assay [6] and in [11] was “inactive” throughout. The outcome in [2] and in [3] was inactive. In addition, the Potency in [4] is 55.5 µM (active) and inactive; in assay [9], 39.3 µM (active) and inactive; in assay [10], 31.2 µM (active) and inactive.
As to `Nc1ccc(N)cc1`, the Potency entry in assay [1], in assay [13], in [7] and in assay [9] was “inactive” in each case. The result in [2] and in assay [3] was inactive. For the same molecule, the Potency is 34.4 µM (active) and 23.7 µM (active) in [14]; 30.8 µM (active) and 30.6 µM (active) and inactive in assay [4]; 40.1 µM (active) and 35.6 µM (active) in [5]; 21.8 µM (active) and 21.7 µM (active) and inactive in assay [8].
As for `CC(=O)/C=C/c1ccccc1`, the Potency result in assay [1], in [4], in [5], in assay [12], in assay [6] and in assay [7] was “inactive” each time. For the same molecule, the Potency result in assay [8] and in assay [9] was “inactive” in each case. Moreover, the call in assay [2] and in [3] was inactive.
In the case of `O=C(O)CCCc1ccc(N(CCCl)CCCl)cc1`, the Potency entry in [1], in assay [4], in assay [5], in assay [12] and in assay [6] was “inactive” throughout. Further, the molecule was classed as inactive in assay [2] and in assay [3].
`O=C(O)COc1ccccc1`: the Potency result in assay [1], in [4], in assay [5], in [12], in assay [6] and in [7] was “inactive” in each case. The Potency entry in [8] and in assay [9] was “inactive” in each case. In addition, the molecule was classed as inactive in assay [2] and in assay [3].
On to `CCOP(=S)(OCC)Oc1cc(C)nc(C(C)C)n1`, for which the Potency result in [1], in [4], in [5], in assay [12], in assay [6] and in assay [7] was “inactive” throughout. For the same molecule, the Potency result in assay [8] and in [9] was “inactive” throughout. The molecule was called inactive in [2] and in assay [3].
For the molecule `Nc1cccc(Cl)c1`, the Potency result in [1], in assay [4], in assay [5], in [12], in assay [6] and in [7] was “inactive” each time. For the same molecule, the Potency entry in assay [8], in assay [10] and in assay [11] was “inactive” each time. Also, the result in assay [2] and in assay [3] was inactive.
As for `C[C@]12CC[C@H](O)CC1=CC[C@@H]1[C@@H]2CC[C@]2(C)C(=O)CC[C@@H]12`, the outcome in assay [2] and in [3] was inactive. Besides, the Potency entry in [13], in assay [14], in assay [4], in [5], in assay [12] and in assay [6] was “inactive” each time. For the same molecule, the Potency result in [7], in assay [8] and in assay [9] was “inactive” in each case.
